FLuc modulator: firefly luciferase modulation, counter-screen for miR-21 project. P08659. purified FLuc, Km substrates, luminescence inhibition. Potency, µM (highest dose often 57.5 µM), inactives show at the highest dose activity change, negative = inhibition, most hits filed as inhibitors. hit rate 6.9% among 360,000. AID 588342;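 also: plate controls were vehicle for no effect and reference inhibitor for full effect; nearly all actives have a fitted effect of over 55% in size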
Target sequence (P08659 whole entry, looked up): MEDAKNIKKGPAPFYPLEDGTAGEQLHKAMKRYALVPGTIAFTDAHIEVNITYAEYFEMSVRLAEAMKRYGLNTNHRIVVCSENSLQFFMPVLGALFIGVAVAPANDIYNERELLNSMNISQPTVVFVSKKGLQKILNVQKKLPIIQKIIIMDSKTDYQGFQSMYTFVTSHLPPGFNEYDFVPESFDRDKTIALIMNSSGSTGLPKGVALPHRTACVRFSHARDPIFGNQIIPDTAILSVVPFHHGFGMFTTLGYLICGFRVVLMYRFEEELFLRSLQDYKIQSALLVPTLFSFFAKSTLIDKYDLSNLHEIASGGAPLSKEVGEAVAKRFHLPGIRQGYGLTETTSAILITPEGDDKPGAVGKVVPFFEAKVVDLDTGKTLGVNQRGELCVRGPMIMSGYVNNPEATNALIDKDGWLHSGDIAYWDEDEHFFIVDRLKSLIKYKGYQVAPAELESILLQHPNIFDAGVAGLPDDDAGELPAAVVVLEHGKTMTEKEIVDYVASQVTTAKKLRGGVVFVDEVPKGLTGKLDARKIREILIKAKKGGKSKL
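Purified P. pyralis luciferase (10nM final) with 10uM D-luciferin and 10uM ATP (Km levels) in 50mM Tris acetate pH 7.5, 10mM Mg acetate, 0.01% Tween-20, 0.05% BSA; qHTS 6-point titration, ~60 µM downward; luminescence read.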
ELG1 genotoxic: induces genotoxicity in HEK293T cells with luciferase-tagged ELG1. HEK293T ELG1-luciferase reporter, luminescence, 16 h. Potency, µM (doses to about 46 µM), for inactives: top-dose activity change, positive = activation, most hits filed as activators. hit rate 1.3% among 330,000. AID 504466; also: % of control where 0% means no effect; nearly all actives have a fitted effect of over 60% in size
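HEK293T cells expressing luciferase-tagged ELG1 were treated with compound or DMSO for 16 hr at 37°C. Luciferase activity was then read after 30 min with ONE-Glo at room temperature; rising signal flags genetic stress.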
NPC1 promoter act: activators of NPC1 promoter | Potency, µM (series often up to 9.22 µM), for inactives: at the top dose activation, usual class: activators | hit rate 2.4% among 320,000 | AID 485313 | Huh7 NPC1 promoter luciferase reporter, 24 h; also: % of control where 0% means no effect; nearly all actives have a fitted effect of over 60% in size
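Stably transfected Huh7 (NPC1 promoter→luciferase), 1500 cells/well in Opti-MEM + 10% FBS, 2 h settle, then compound 24 h at 37 °C. Luminescence after 10 min with Amplite reagent.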
Rab9 promoter act: activates the Rab9 promoter | Huh7 Rab9 promoter-luciferase reporter, luminescence, 24 h | Potency, µM (highest dose often 9.22 µM), for inactives: at the top dose activation, negative = inhibition, most hits filed as activators | hit rate 2.8% among 320,000 | AID 485297; also: % of control where 0% means no effect; nearly all actives have a fitted effect of over 60% in size
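Steps: seed 1500 Huh7 Rab9-luc cells per well, rest 2 h at 37 °C; add compound in DMSO; incubate 24 h; add luciferase reagent, 10 min ambient; read luminescence.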
ELG1 DNA repair: blocks ELG1-dependent DNA repair in HEK293T cells; HEK293T ELG1-luciferase reporter, luminescence, 16 h; DNA damage induced by 5-fluorouridine; Potency, µM (top dose mostly 46.1 µM), for the others: at the highest dose activity change, negative = inhibition, hits mostly inhibitors; hit rate 2.3% among 330,000; also: % is scaled to controls: 0 for no effect and ±100 for the full control effect; nearly all actives have a fitted effect of over 55% in size
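Quantitative HTS, concentration-response format. 2,000 cells/well co-treated with 5-fluorouridine and compound, 16 hr in 5% CO2 at 37 °C; ONE-Glo luminescence read after 30 min.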
SMN2 splice enh: enhancers of SMN2 splice variant expression | HEK293 SMN2-luciferase splicing reporter, luminescence, 30-36 h | Potency, µM (highest dose often 46.1 µM), for inactives: at the top dose activity change, positive = activation, most hits filed as activators | hit rate 2.8% among 210,000; also: % of control where 0% means no effect; nearly all actives have a fitted effect of over 55% in size
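HEK293 cells carry an SMN2 […]–luciferase reporter in which exon 7 inclusion puts luciferase in frame. Cells were plated 10-12 h before compound addition, then incubated 30-36 h at 37C. ONE-Glo luminescence was read; sodium butyrate at 4.5 mM final served as control.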
* marks the source's active call; other numbers are inactive results; ? = inconclusive; . = no result shown; [ ] = remark or other dose. Sampled rows, rich in hits. Any-hit rate of the full collection: about 9.3%. Calls follow the shape of the dose curve; as a rule, active = well fitted curve in the direction sought with a large enough effect; inconclusive = small, poorly fitted or top-dose-only effect, or another doubt; inactive = no such curve, though single readings can be large; an effect the other way counts as inactive or inconclusive. Potency is read from the fitted curve at half-maximal effect.

SMILES	FLuc modulator	ELG1 genotoxic	NPC1 promoter act	Rab9 promoter act	ELG1 DNA repair	SMN2 splice enh
O=C(Cc1ccccc1[N+](=O)[O-])NC1CC2CCC1C2 (configuration not stated)	4.3%	-0.7%	-1.4%	3.5%	-5.3%	.
Nc1nc(CN2CCCCCC2)nc(Nc2ccccc2)n1	0.4%	2.3%	7.4%	-2.4%	3.7%	7.0%
CC(C)(C)c1ccc(S(=O)(=O)N2CCC(c3nc4ccc(Cl)cc4[nH]3)CC2)cc1	0.3%	-7.1%	-1.0%	-8.4%	20.6µM*	-40.9%
COc1ccc(CN(C(=O)c2cc3ccccc3oc2=O)C2CCS(=O)(=O)C2)cc1OC (configuration not stated)	19µM*	?	3.98µM*	?	?	?
Cc1nnn(C23C[C@@H]4C[C@@H](CC(C(=O)N5CCN(c6ccccc6)CC5)(C4)C2)C3)n1	0.5%	-9.5%	-0.2%	-6.6%	23.1µM*	.
Cc1ccnc(NC(=O)COc2ccc3oc4c(c3c2)CCCC4)c1	4.26µM*	?	17.4%	4.5%	?	-20.5%
COc1ccccc1C(=O)Nc1ccc(OCC(=O)N2C(C)CCCC2C)cc1 (configuration not stated)	8.49µM*	2.5%	1.0%	8.5%	-7.6%	.
CCCc1cc2c(=O)c(-c3ccc4c(c3)OCCO4)coc2cc1OC(=O)c1ccco1	5.36µM*	18.1%	1.26µM*	1.58µM*	?	?
COc1ccccc1OCC(=O)N1CCN(c2ccccc2OC)CC1	-1.8%	.	.	.	.	1.6%
CCOC(=O)Cc1csc(NC(=O)c2cc(C)cc(C)c2)n1	-18.1%	-6.0%	-1.9%	-7.9%	0.0%	-9.9%
Cc1csc(NC(=O)c2ccc3c(c2)OCO3)n1	3.38µM*	?	?	17.8%	?	.
Cc1nc(N2CCN(S(=O)(=O)c3ccccc3)CC2)c2c3c(sc2n1)CC(C)CC3 (configuration not stated)	-6.9%	-12.7%	-0.1%	-5.3%	?	-27.1%
CCOC(=O)C1CCCN(C(=O)c2cc(-c3ccccc3)on2)C1 (configuration not stated)	-16.7%	?	?	3.98µM*	?	22.4µM*
O=C(NCCc1ccccc1)c1cc(=O)[nH]c2ccccc12	-0.8%	0.6%	4.7%	0.4%	5.3%	-2.6%
COc1cc(C2=NOC(C(=O)N3CCN(c4ccc(F)cc4)CC3)C2)cc(OC)c1OC (configuration not stated)	4.6%	-3.2%	-0.6%	-8.1%	?	-25.4%
Cc1ccc(S(=O)(=O)Nc2ccsc2C#N)cc1	-1.8%	-3.5%	0.1%	0.2%	-3.0%	.
COc1ccc(C(=O)CCc2nc3ccccc3s2)cc1	19µM*	14.6%	15.0%	-0.1%	?	13.2%
C=CCN(CC=C)C(=O)COC(=O)c1ccc(Sc2ncn[nH]2)c([N+](=O)[O-])c1	11.1%	-1.1%	-3.1%	2.6%	-2.0%	10.4%
Cn1c(=O)c(NCCc2ccccc2)c2c3c(cccc31)C(=O)c1ccccc1-2	9.1%	-16.7%	0.1%	-3.2%	20.6µM*	-13.9%
N/C(=N\OC(=O)c1ccccc1Cl)c1cccc([N+](=O)[O-])c1	1.2µM*	2.59µM*	1.41µM*	0.891µM*	?	.
CCn1c(/C=C/c2ccccc2Cl)nc2ccccc2c1=O	26.9µM*	6.3%	20.6%	22.1%	?	.
O=S(=O)(Nc1ccc2c(c1)OCCO2)c1cccs1	?	7.31µM*	1.6%	4.5%	?	1.2%
O=C(NN1C(=O)/C(=C/c2cc([N+](=O)[O-])ccc2O)SC1=S)c1ccccc1O	?	10.9%	-1.0%	7.8%	-0.4%	.
COc1ccc(/C=C(\NC(=O)c2ccc(C)cc2)C(=O)Nc2ccc(C(=O)O)cc2)cc1	-14.8%	11.2%	0.3%	6.4%	9.6%	.
O=C(CSc1nnc(-c2ccccc2)n1Cc1ccco1)NCc1ccc2c(c1)OCO2	-0.7%	-1.8%	-4.3%	19.6%	16.4µM*	-6.8%
SMILES	FLuc modulator	ELG1 genotoxic	NPC1 promoter act	Rab9 promoter act	ELG1 DNA repair	SMN2 splice enh
COCCNc1nnc(SC(C)C(=O)Nc2ccc(-c3nc4ccc(C)cc4s3)cc2)s1 (configuration not stated)	3.01µM*	?	1.58µM*	0.282µM*	?	.
COc1cc(C(C#N)N2N=C(c3ccccc3)CC2c2ccccc2)ccc1O (configuration not stated)	?	?	14.9%	12.0%	?	-0.7%
CCCCOC(=O)c1ccc(NC(=O)CSc2nc3c(c(=O)[nH]2)CCCC3)cc1	4.5%	.	.	.	.	.
COc1ccc(-c2cc3ncnc(Cl)c3s2)cc1	3.38µM*	?	3.55µM*	?	?	.
COc1cc(/C=N/NC(=O)c2cc(-c3ccccc3)nc3ccccc23)ccc1O	10.7µM*	-5.6%	0.3%	-3.4%	?	.
COC(=O)c1ccc(N/C(C)=C/C(=O)c2ccc(C)o2)cc1	12µM*	17.6%	0.0%	1.2%	?	20.0%
O=C(CSc1nnc(-c2ccccc2Cl)o1)N1CCCCC1	15.1µM*	4.61µM*	?	?	?	15.8µM*
O=C1CCCC1C(O)c1ccc2ccccc2c1 (configuration not stated)	.	.	.	.	.	-3.5%
COc1ccc(OCc2nn3c(Cn4cnc5ccccc54)nnc3s2)cc1	?	-12.7%	-1.6%	0.0%	23.1µM*	-58.3%
COc1ccc(/C=N\NC(=O)c2ccc(F)cc2)cc1COc1cc(F)ccc1[N+](=O)[O-]	1.6%	-13.4%	-18.0%	-9.6%	20.6µM*	.
Cc1cc(C)nc(Oc2ccc([N+](=O)[O-])cc2)n1	-1.2%	15.2%	0.4%	5.3%	?	-6.3%
NC1=NC(c2cn[nH]c2-c2ccc(F)cc2)n2c(nc3ccccc32)N1 (configuration not stated)	1.4%	-0.5%	0.8%	2.0%	-0.4%	14.3%
CCOC(=O)c1cccc(NC(=O)/C=C/c2ccc3c(c2)OCO3)c1	1.9µM*	?	0.316µM*	0.316µM*	?	?
O=C(CSCC(=O)OCC(=O)c1ccc(Br)cc1)Nc1ccc(Br)cc1	16.9µM*	2.3%	-5.3%	-7.5%	9.0%	-5.9%
O=C(COC(=O)c1cnccn1)NCc1ccc2c(c1)OCO2	0.8%	1.8%	9.8%	-2.6%	-2.8%	7.1%
COc1ccccc1NS(=O)(=O)c1cccc(C(=O)N/N=C/c2ccccc2OCC(=O)O)c1	-5.3%	9.8%	-3.6%	1.8%	-11.7%	16.8%
COc1ccc(C(C(=O)NC(C)(C)C)N(C(=O)CCC(=O)Nc2cc(C)on2)c2ccccc2F)cc1 (configuration not stated)	0.5%	-2.9%	-0.1%	0.3%	-3.5%	.
CCN1CCN(c2cc(C)c3cc(NC(=O)c4ccc(C)c(C)c4)ccc3n2)CC1	21.3µM*	9.7%	21.2%	6.8%[1.84 µM]	6.2%	.
O=C(CN1C(=O)NC2(CCCC2)C1=O)c1ccc(Cl)s1	-1.9%	1.5%	-3.3%	3.0%	?	.
CCOC(=O)C1(Cc2cccc(OC)c2)CCN(Cc2cccnc2)CC1	5.36µM*	?	-1.9%	14.2%	?	.
COc1ccc(C)cc1-n1nnnc1SCc1nc2ccccc2s1	10.7µM*	10.1%	?	?	?	-21.1%
CC(C)CN1CC[C@@]2(CCCN(S(=O)(=O)c3ccccc3)C2)C1	.	.	.	.	.	6.8%
CCOC(=O)CNC(=O)CC(c1cc(OC)c(OC)c(OC)c1)N1Cc2ccccc2C1=O (configuration not stated)	5.2%	.	.	.	.	.

Screening data as filed in PubChem.
